Shown is part of a subset that was picked to be rich in hits.
ERK EGF inh – blocks ERK signaling stimulated by EGF. 130,000 tested, 0.41% active. HEK293-V1b, EGF-stimulated phospho-ERK AlphaScreen. AID 1454. Potency, µM (top dose mostly 11.5 µM), without a hit: top-dose activity change, negative = inhibition, usual class: inhibitors;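 note: potency is the fitted concentration of half-maximal effect; plate controls were stimulated vehicle wells for no effect and unstimulated vehicle basal for full effect; nearly all actives have a fitted effect of over 55% in size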
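EGF-stimulated (25 nM, 5 min) phospho-ERK in HEK293 cells stably expressing V1b, cells pretreated 30 min with compound at 37C. Homogeneous AlphaScreen read on lysates.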
ERK pERK EGF – confirmation of ERK pathway inhibitors under EGF stimulation; shares compounds with ERK EGF inh; HEK293 EGF-stimulated ERK phosphorylation, AlphaScreen; Potency, µM (top dose mostly 57.5 µM), for the others: top-dose activity change, negative = inhibition, actives largely listed as inhibitors; 60 tested, 60% active
c-Raf inh – c-Raf inhibition, ERK pathway follow-up; shares compounds with ERK EGF inh; 70 tested, under 10 active; activity change, negative = inhibition, % at 76.9 µM; AID 1728; c-Raf kinase inhibition, homogeneous biochemical assay
MEK1 kinase inh – MEK1 (human) kinase inhibition; shares compounds with ERK EGF inh; Potency, µM (titrated, usually from 76.9 µM), for the others: top-dose activity change, negative = inhibition, usual class: inhibitors; homogeneous MEK kinase activity assay, ERK pathway; AID 1732; 70 tested, under 10 active
Target sequence (Q02750 whole entry, looked up): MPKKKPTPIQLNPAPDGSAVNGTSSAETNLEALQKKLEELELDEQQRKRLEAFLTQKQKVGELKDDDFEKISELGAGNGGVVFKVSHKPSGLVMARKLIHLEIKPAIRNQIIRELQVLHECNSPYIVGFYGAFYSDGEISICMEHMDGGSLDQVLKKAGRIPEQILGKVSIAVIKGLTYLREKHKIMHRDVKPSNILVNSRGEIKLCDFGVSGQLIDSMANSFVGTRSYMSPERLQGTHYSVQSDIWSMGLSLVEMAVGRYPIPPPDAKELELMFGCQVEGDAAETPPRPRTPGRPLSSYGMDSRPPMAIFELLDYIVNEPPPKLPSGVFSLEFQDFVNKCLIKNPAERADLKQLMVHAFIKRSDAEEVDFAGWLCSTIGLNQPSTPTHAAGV
Active calls of the source: *; ? = inconclusive; . = not tested or not shown; [ ] = remark or other dose. Calls come from the whole dose curve; as a rule, active = well fitted curve in the direction sought with a large enough effect; inconclusive = small, poorly fitted or top-dose-only effect, or another doubt; inactive = no such curve, though single readings can be large; an effect the other way counts as inactive or inconclusive.

SMILES	ERK EGF inh	others
Cc1ccc(N2C(=O)NC(=O)/C(=C\c3cc(C)n(-c4sc5c(c4C#N)CCCC5)c3C)C2=O)cc1	0%
O=C1Nc2ccccc2C2(CCN(CCc3ccc(C(F)(F)F)cc3)CC2)O1	32µM*
COc1ccc(CNC(=O)/C=C\c2ccc3[nH]cc(CCN(C)C)c3c2)cc1	5%
Cc1cccc(-n2c(-c3cccs3)nc3ccccc3c2=O)c1	12%
CCCCC/C=C\C/C=C\C/C=C\CCCCC(=O)NCCO	-1%
CCN1C(=O)NC(=O)/C(=C/c2cc(C)n(-c3sc(C)c(C)c3C#N)c2C)C1=O	?	ERK pERK EGF=-4%;c-Raf inh=-9;MEK1 kinase inh=?
C[C@]12CC[C@@H](O)CC1CCC1C2CC[C@]2(C)C(=O)CC[C@@H]12 (some centres not stated)	14%
COC(=O)[C@]1(C)CC[C@@]2(C)CC[C@@]3(C)C4=CCc5c(cc(O)c(O)c5C)[C@]4(C)CC[C@@]3(C)C2C1 (some centres not stated)	21%
C[C@H](CCC(=O)O)[C@H]1CC[C@@H]2[C@H]3CC[C@H]4C[C@H](O)CC[C@]4(C)[C@@H]3CC[C@@]21C	-6%
CC[C@]12CCCN3CCC4(c5ccccc5NC4C(C(=O)O)C1)C32 (some centres not stated)	-11%
CC(=O)OC1C[C@H](O[C@@H]2C(O)C[C@H](O[C@@H]3C(O)C[C@@H](OC4CC[C@]5(C)C(CCC6C5CC(O)[C@@]5(C)C(C7=CC(=O)OC7)CC[C@@]65O)C4)OC3C)OC2C)O[C@H](C)[C@H]1O[C@H]1OC(CO)C(O)C(O)C1O (some centres not stated)	18%
CC1=C(O)C(=O)C=C2C1=CC=C1[C@]2(C)CC[C@@]2(C)C3C[C@](C)(C(=O)O)CC[C@@]3(C)CC[C@@]12C (some centres not stated)	16µM*
COC(C)C(O)(C(=O)OC1=CCN2CC[C@H](O)[C@H]12)C(C)C (some centres not stated)	-4%
CC1CC[C@@]2(OC1)O[C@@H]1[C@@H](O)[C@H]3C4CC[C@H]5C[C@@H](O[C@@H]6O[C@H](CO)[C@H](O[C@@H]7O[C@H](CO)[C@@H](O)[C@H](O[C@@H]8OC[C@@H](O)[C@H](O)[C@H]8O)[C@H]7O[C@@H]7O[C@H](CO)[C@@H](O)[C@H](O[C@@H]8O[C@H](CO)[C@@H](O)[C@H](O)[C@H]8O)[C@H]7O)[C@H](O)[C@H]6O)[C@H](O)C[C@]5(C)C4CC[C@]3(C)[C@H]1[C@@H]2C (some centres not stated)	-3%
CNc1ccccc1C(=O)O	23%
CCCCCC1C(=O)O[C@H](C)[C@@H](NC(=O)c2cccc(NC=O)c2O)C(=O)OC(C)C1OC(=O)CC(C)C (some centres not stated)	11%
Oc1cc2c(cc1O)[C@H]1c3ccccc3CN[C@H]1CC2	-2%
COC1=C[C@H]2[C@H]3Cc4ccc(OC)c(O)c4[C@@]2(CCN3C)CC1=O	-10%
O=P(c1ccccc1)(c1ccccc1)N1CC2(CC2)CC(O)(c2ccccc2)C1 (configuration not stated)	-8%
CCn1nc(-c2cccs2)nc2c(=O)n(C)c(=O)nc1-2	.	c-Raf inh=?;MEK1 kinase inh=0.89µM*
O=C(Nc1cccc(F)c1)N1CC2(CCNCC2)C1	9%
c1ccc2c(c1)OC[C@@H](C1=NCCN1)O2	2%
CC1CC[C@@]2(OC1)OC1C(O)C3C4CC[C@H]5CC(O[C@@H]6O[C@@H](CO)[C@H](OC7OC(CO)C(O)C(OC8OCC(O)C(O)[C@H]8O)[C@@H]7O[C@@H]7OC(CO)[C@H](O)[C@@H](O[C@@H]8OC(CO)C(O)C(O)C8O)C7O)C(O)C6O)C(O)C[C@]5(C)C4CC[C@]3(C)C1C2C (some centres not stated)	7.1µM*
COC(=O)C12CC3=CC(CC3=O)Cc3ccccc3[C@@H]1CNC2=O (some centres not stated)	-2%
CCC1CN2CCc3cc(OC)c(OC)cc3C2CC1CC1NCCc2cc(OC)c(OC)cc21 (configuration not stated)	1%
SMILES	ERK EGF inh	others
CC/C=C\C/C=C\C/C=C\C/C=C\C/C=C\CCCC(N)=O	-9%
O=c1ccc2cc(OC3OC(CO)C(O)C(O)C3O)c(O)cc2o1 (configuration not stated)	18%
C[CH2][Hg][S]c1ccccc1C(=O)O	32µM*
CCCc1cc2c(n1Cc1ccco1)C(C)C1CN(C(=O)c3ccccc3)C(C)(C(=O)OC)C21 (configuration not stated)	-5%
CCn1nc(/C=C/c2ccccc2)nc2c(=O)n(C)c(=O)nc1-2	-2%
CC(C)COC(=O)c1ccccc1C(=O)OCC(C)C	-11%[57.5 µM]
COC(=O)[C@@]1(Cc2ccccc2)[C@H]2c3cc(C(=O)N(C)C)n(C)c3C[C@H]2CN1C(=O)c1ccccc1	6%
Cc1cc(/C=C2/C(=O)NC(=O)N(Cc3ccco3)C2=O)c(C)n1-c1ccccc1	6%
C=C(CC1(CNP(=O)(c2ccccc2)c2ccccc2)CC1)c1ccccc1	4%

Screens: PubChem, National Center for Advancing Translational Sciences (NCATS)
